Measurements as given in PubChem BioAssay AID1159580 (chemical genetic matrix, 2015).
The campaign covered roughly 5,500 compounds. About 2,000 (36%) were called active. Roughly 18% stayed inconclusive and do not appear here. Cut-off read from the data, not from the text of the source: active = normalized growth mostly below about 0.91 (no sharp cut-off); inconclusive = no clear call, values can overlap the other calls; inactive = mostly above about 0.92. This is one part of the list.

Experiment: chemical genetic growth profiling, strain panel (AID 1159580);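 note: tested at 20 µM; growth read once vehicle control cultures reached saturation at 30 °C; 1 = growth at the plate median or of vehicle wells; lower values mean less growth of the strain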
Conditions: growth OD

Measured: normalized growth

CC(N)C(O)c1ccc(O)c(O)c1 (stereo unspecified)
inactive: S. cerevisiae deletion strains, locus YAL013W, strain DEP1, hits give low values 1 | S. cerevisiae deletion strains, locus YBR021W, strain FUR4, hits give low values 0.982 | S. cerevisiae deletion strains, locus YBR229C, strain ROT2, hits give low values 0.98 | S. cerevisiae deletion strains, locus YCL029C, strain bik1, hits give low values 0.981 | S. cerevisiae deletion strains, locus YDL035C, strain GPR1, hits give low values 0.988 | S. cerevisiae deletion strains, locus YDL074C, strain BRE1, hits give low values 1.02 | S. cerevisiae deletion strains, locus YDL101C, strain DUN1, hits give low values 0.998 | S. cerevisiae deletion strains, locus YDL134C, strain PPH21, hits give low values 1.01 | S. cerevisiae deletion strains, locus YDL185W, strain tfp1, hits give low values 0.977 | S. cerevisiae deletion strains, locus YDL192W, strain arf1, hits give low values 0.973 | S. cerevisiae deletion strains, locus YDR101C, strain arx1, hits give low values 0.992 | S. cerevisiae deletion strains, locus YDR150W, strain NUM1, hits give low values 0.999 | S. cerevisiae deletion strains, locus YDR162C, strain NBP2, hits give low values 1.04 | S. cerevisiae deletion strains, locus YDR318W, strain mcm21, hits give low values 0.979 | S. cerevisiae deletion strains, locus YDR388W, hits give low values 0.98 | S. cerevisiae deletion strains, locus YDR502C, strain sam2, hits give low values 0.999 | S. cerevisiae deletion strains, locus YEL061C, strain CIN8, hits give low values 0.998 | S. cerevisiae deletion strains, locus YER110C, hits give low values 0.97 | S. cerevisiae deletion strains, locus YER155C, strain BEM2, hits give low values 0.994 | S. cerevisiae deletion strains, locus YER167W, strain BCK2, hits give low values 0.98 | S. cerevisiae deletion strains, locus YGL078C, strain dbp3, hits give low values 0.994 | S. cerevisiae deletion strains, locus YGL086W, strain mad1, hits give low values 0.98 | S. cerevisiae deletion strains, locus YGL248W, strain PDE1, hits give low values 0.991 | S. cerevisiae deletion strains, locus YGR078C, strain PAC10, hits give low values 1.02 | S. cerevisiae deletion strains, locus YGR135W, strain pre9, hits give low values 1.01 | S. cerevisiae deletion strains, locus YGR229C, strain SMI1, hits give low values 1.02 | S. cerevisiae deletion strains, locus YGR252W, strain gcn5, hits give low values 0.901 | S. cerevisiae deletion strains, locus YHR030C, strain SLT2, hits give low values 0.99 | S. cerevisiae deletion strains, locus YHR079C, strain IRE1 (second series), hits give low values 0.976 | S. cerevisiae deletion strains, locus YHR094C, strain hxt1, hits give low values 0.988 | S. cerevisiae deletion strains, locus YHR129C, strain ARP1, hits give low values 0.997 | S. cerevisiae deletion strains, locus YHR200W, strain rpn10, hits give low values 0.971 | S. cerevisiae deletion strains, locus YIL066C, strain RNR3, hits give low values 0.986 | S. cerevisiae deletion strains, locus YIL073C, strain SPO22, hits give low values 0.958 | S. cerevisiae deletion strains, locus YIL125W, strain kgd1, hits give low values 0.988 | S. cerevisiae deletion strains, locus YIR030C, strain dcg1, hits give low values 0.993 | S. cerevisiae deletion strains, locus YJL095W, strain BCK1, hits give low values 1.02 | S. cerevisiae deletion strains, locus YJL134W, strain LCB3, hits give low values 0.993 | S. cerevisiae deletion strains, locus YJL168C, strain set2, hits give low values 0.984 | S. cerevisiae deletion strains, locus YJL187C, strain SWE1 (second series), hits give low values 1.01 | S. cerevisiae deletion strains, locus YJR043C, strain POL32, hits give low values 1.01 | S. cerevisiae deletion strains, locus YJR075W, strain HOC1, hits give low values 1.01 | S. cerevisiae deletion strains, locus YKL009W, strain mrt4, hits give low values 0.972 | S. cerevisiae deletion strains, locus YKL068W, hits give low values 0.991 | S. cerevisiae deletion strains, locus YKL085W, strain MDH1 (second series), hits give low values 0.98 | S. cerevisiae deletion strains, locus YKL085W, strain MDH1, hits give low values 0.98 | S. cerevisiae deletion strains, locus YKL190W, strain CNB1, hits give low values 1 | S. cerevisiae deletion strains, locus YKR001C, strain vps1, hits give low values 0.993 | S. cerevisiae deletion strains, locus YLR039C, strain RIC1, hits give low values 1.01 | S. cerevisiae deletion strains, locus YLR058C, strain SHM2, hits give low values 0.989 | S. cerevisiae deletion strains, locus YLR102C, strain apc9, hits give low values 0.989 | S. cerevisiae deletion strains, locus YLR262C, strain YPT6, hits give low values 0.997 | S. cerevisiae deletion strains, locus YLR268W, strain sec22, hits give low values 1.01 | S. cerevisiae deletion strains, locus YLR330W, strain CHS5, hits give low values 0.99 | S. cerevisiae deletion strains, locus YLR342W, strain FKS1 (second series), hits give low values 0.976 | S. cerevisiae deletion strains, locus YLR371W, strain rom2, hits give low values 0.971 | S. cerevisiae deletion strains, locus YLR418C, strain cdc73, hits give low values 1.04 | S. cerevisiae deletion strains, locus YML016C, strain PPZ1, hits give low values 0.991 | S. cerevisiae deletion strains, locus YML032C, strain rad52, hits give low values 0.971 | S. cerevisiae deletion strains, locus YML124C, strain tub3, hits give low values 0.983 | S. cerevisiae deletion strains, locus YMR078C, strain ctf18, hits give low values 0.971 | S. cerevisiae deletion strains, locus YMR223W, strain ubp8, hits give low values 0.968 | S. cerevisiae deletion strains, locus YMR263W, strain SAP30, hits give low values 1.02 | S. cerevisiae deletion strains, locus YMR307W, strain GAS1, hits give low values 0.95 | S. cerevisiae deletion strains, locus YNL067W, strain RPL9B, hits give low values 1.02 | S. cerevisiae deletion strains, locus YNL128W, strain TEP1, hits give low values 0.996 | S. cerevisiae deletion strains, locus YNL153C, strain GIM3, hits give low values 1.03 | S. cerevisiae deletion strains, locus YNL233W, strain BNI4, hits give low values 1.02 | S. cerevisiae deletion strains, locus YNL250W, strain rad50, hits give low values 0.978 | S. cerevisiae deletion strains, locus YNL271C, strain bni1, hits give low values 0.973 | S. cerevisiae deletion strains, locus YNL298W, strain CLA4, hits give low values 0.982 | S. cerevisiae deletion strains, locus YNL307C, strain MCK1, hits give low values 0.99 | S. cerevisiae deletion strains, locus YNL322C, strain KRE1, hits give low values 0.997 | S. cerevisiae deletion strains, locus YNR052C, strain pop2, hits give low values 0.959 | S. cerevisiae deletion strains, locus YOL006C, strain TOP1, hits give low values 1.02 | S. cerevisiae deletion strains, locus YOL012C, strain htz1 0.931 | S. cerevisiae deletion strains, locus YOL147C, strain pex11, hits give low values 0.983 | S. cerevisiae deletion strains, locus YOR061W, strain CKA2, hits give low values 0.998 | S. cerevisiae deletion strains, locus YOR069W, strain VPS5, hits give low values 0.991 | S. cerevisiae deletion strains, locus YOR136W, strain idh2, hits give low values 0.972 | S. cerevisiae deletion strains, locus YOR144C, strain elg1, hits give low values 0.977 | S. cerevisiae deletion strains, locus YOR184W, strain ser1, hits give low values 0.971 | S. cerevisiae deletion strains, locus YOR316C, strain cot1, hits give low values 0.981 | S. cerevisiae deletion strains, locus YPL055C, strain LGE1, hits give low values 1.03 | S. cerevisiae deletion strains, locus YPL241C, strain CIN2, hits give low values 1 | S. cerevisiae deletion strains, locus YPR119W, strain clb2, hits give low values 0.995 | S. cerevisiae deletion strains, locus YPR141C, strain kar3, hits give low values 0.976 | S. cerevisiae deletion strains, locus YPR163C, strain tif3, hits give low values 0.987 | S. cerevisiae deletion strains, locus YPR167C, strain met16, hits give low values 0.986 | S. cerevisiae deletion strains, strain wtn01, hits give low values 1.01 | S. cerevisiae strains, strain wild type, hits give low values 0.994
